RecA splice inh: inhibitors of M. tuberculosis RecA intein splicing. 290,000 compounds, 0.75% hits. inhibition, % (test concentration not listed). cell-free RecA intein splicing, fluorescence; in the data active = inhibition above about 30%; inconclusive = no clear call, values can overlap the other calls
Mtb bLac sens: beta-lactam sensitization of Mtb H37Rv | M. tuberculosis H37Rv growth with meropenem, percent inhibition | inhibition, % at 25 µM | 330,000 compounds, 0.27% hits | AID 434955; call rule not given here;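 also: growth measured after seven days incubation then overnight dye step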
FBA Mtb inh: Mtb fructose-bisphosphate aldolase inhibition. P9WQA3. purified M. tuberculosis FBA, fluorescence read-out. inhibition, % at 1 µM. 360,000 compounds, 2.3% hits
GDH-TPI counter-1: counter-screen for M. tuberculosis FBA inhibitors: GDH-TPI coupled enzymes | inhibition, % at 4.8 µM | GDH-TPI coupled enzyme counterscreen, NADH absorbance | 360,000 compounds, 1.2% hits; in the data active = inhibition above about 30%
Rv3671c protease: inhibits the M. tuberculosis serine protease Rv3671c; 320,000 compounds, 0.048% hits; inhibition, % at 5.96 µM; AID 2606; in the data active = inhibition above about 38%;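 also: extracellular domain of Rv3671c used as enzyme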
Mtb UGM inh: inhibitors of M. tuberculosis UDP-galactopyranose mutase | P9WIQ1 | purified UGM, fluorescence polarization probe displacement | inhibition, % at 10 µM | 320,000 compounds, 0.06% hits | AID 504406; in the data active = inhibition above about 10%, passing the limit was not always enough; inconclusive = no clear call, values can overlap the other calls
Target sequence (P9WIQ1 whole entry, looked up): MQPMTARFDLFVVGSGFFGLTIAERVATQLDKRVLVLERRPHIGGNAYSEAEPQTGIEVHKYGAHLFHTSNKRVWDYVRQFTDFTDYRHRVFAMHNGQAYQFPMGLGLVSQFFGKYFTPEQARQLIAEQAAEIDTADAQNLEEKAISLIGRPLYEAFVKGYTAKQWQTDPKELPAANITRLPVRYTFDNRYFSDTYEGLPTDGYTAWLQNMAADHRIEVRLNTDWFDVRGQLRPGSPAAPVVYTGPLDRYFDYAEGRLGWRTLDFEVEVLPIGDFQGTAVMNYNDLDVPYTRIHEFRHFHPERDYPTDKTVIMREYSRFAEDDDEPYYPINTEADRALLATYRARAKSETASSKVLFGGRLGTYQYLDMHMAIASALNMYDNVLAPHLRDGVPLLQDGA
Mtb FBA confirm: Mtb FBA inhibition, confirmed | purified M. tuberculosis FBA, fluorescence read-out | 5,600 compounds, 78% hits | inhibition, % at 1 µM | shares compounds with FBA Mtb inh
GDH-TPI counter-2: counter-screen for M. tuberculosis FBA inhibitors: GDH-TPI coupled enzyme inhibition; 5,600 compounds, 81% hits; inhibition, % at 1 µM; shares compounds with FBA Mtb inh; GDH-TPI coupled enzyme counterscreen, fluorescence; in the data active = inhibition above about 10%
A number is an active result; i = inactive; ? = inconclusive; nt = no result given; + = active, no number; ! = a repeat was not active. Most compounds without a hit are left out; they make up all but 4% or so of the library. Rule as the data show it, unless noted: active = inhibition above about 27%; inactive = the rest.

SMILES	RecA splice inh	Mtb bLac sens	FBA Mtb inh	GDH-TPI counter-1	Rv3671c protease	Mtb UGM inh	Mtb FBA confirm	GDH-TPI counter-2
O=C(CN1CCCCCC1)NCC1CCCO1 (stereo not given)	i	i	97	i	i	i	80	73
CCOc1ccc(C(=O)C2CCN(C(=O)c3ccc([N+](=O)[O-])cc3)CC2)cc1	i	i	i	i	i	i	nt	nt
Cc1ccc(C(=O)N/C(=C/c2ccc(-c3cc(C(F)(F)F)ccc3Cl)o2)C(=O)NCc2cccnc2)cc1	nt	i	i	i	i	i	nt	nt
NS(=O)(=O)c1ccccc1NC(=S)Nc1ccccc1S(N)(=O)=O	i	i	62	i	i	i	+	167
O=C(NCC(=O)N1CCCC1)c1ccc(Cl)cc1	i	i	i	i	i	i	nt	nt
C=CCNc1nc(NCc2ccccc2)c(C#N)c2c1CN(C)CC2	i	i	71.4	i	i	i	58.5	51.8
Cc1ccsc1C(=O)N(CC(C)C)c1c(N)n(Cc2ccccc2)c(=O)[nH]c1=O	i	i	i	i	i	i	nt	nt
CCOC(=O)c1cn(C2CC2)c2c(F)c(NCCCN(C)C)c(F)cc2c1=O	i	i	69.6	i	i	i	134.0	78.8
S=C(NCCc1cccc(Cl)c1)NC1CCCCC1	i	i	i	i	nt	i	nt	nt
O=c1[nH]c(/C=C/c2ccc(Br)cc2)nc2ccccc12	i	i	i	i	i	i	nt	nt
O=C(O)CCc1nc2ccccc2n(CCc2ccccc2)c1=O	i	i	i	i	i	i	nt	nt
COc1ccc(C)cc1S(=O)(=O)Nc1cccc(-c2cn3cccnc3n2)c1	nt	i	89	i	i	i	i	i
Cc1nnc(NC(=O)C(C)Sc2nnc(CNC(=O)c3ccccc3F)n2C)s1 (stereo not given)	i	i	i	i	i	i	nt	nt
CC(C)(C)OC(=O)NCCCCCNC(=O)c1ncn2c1c(=O)[nH]c1ccccc12	nt	nt	87	i	nt	nt	42	34
Clc1ccc(-c2nnc3n2-c2ccccc2SC3)cc1	i	i	i	i	i	i	nt	nt
CN(CCOc1ccccc1)C(=O)c1cc(S(=O)(=O)N2CCOCC2)ccc1Cl	i	i	31	i	i	i	146	116
O=C1N=C(c2ccccc2)C(c2ccccc2)N1 (stereo not given)	i	i	91	i	i	i	i	i
O=C(O)CCC(=O)NN1C(=O)c2ccccc2NC1c1ccco1 (stereo not given)	i	i	32	i	i	i	i	i
Cc1ccc(F)cc1C(=O)N1CCCC1(C)C(=O)NCC(C)C (stereo not given)	nt	nt	i	i	nt	nt	nt	nt
O=C(NCc1cc(Cl)cc(Cl)c1)c1csc(COCCO)n1	nt	nt	i	i	nt	nt	nt	nt
O=C(NC1CCCCC1)c1cc(S(=O)(=O)N2CCCC2)ccc1Cl	i	i	104	i	i	i	77	58
COc1cc(C2CC(=O)C3=C(C2)Nc2ncnn2C3c2cccs2)cc(OC)c1OC (stereo not given)	i	i	i	i	i	i	nt	nt
COc1ccc(-c2nc(-c3ccccc3)c(-c3cccs3)[nH]2)cc1OC	i	i	49	i	i	i	i	i
Cc1ccn2cc(-c3cccc(NC(=O)CCC(=O)O)c3)nc2c1	i	i	44	i	i	i	45	34
Cc1c(SCCO)c(=O)[nH]c2cc3c(cc12)OCO3	nt	i	35	i	i	i	127	120
SMILES	RecA splice inh	Mtb bLac sens	FBA Mtb inh	GDH-TPI counter-1	Rv3671c protease	Mtb UGM inh	Mtb FBA confirm	GDH-TPI counter-2
CCC(=O)N(C)C[C@@H]1Oc2ncc(Br)cc2C(=O)N([C@@H](C)CO)C[C@H]1C	nt	nt	i	i	nt	nt	nt	nt
CC1(C(=O)Nc2cccc(OC(F)(F)F)c2)Cc2c(-c3ccc(C(N)=O)cc3)ccnc2O1 (stereo not given)	nt	nt	i	i	nt	nt	nt	nt
CN(Cc1cccnc1)C(=O)c1cc(COc2ccc3c(c2)CCCC3)on1	i	?	i	i	i	i	nt	nt
CCc1cc2c(=O)c(-c3ccc4c(c3)OCO4)coc2c(CN(C)C)c1O	i	i	i	i	i	i	nt	nt
CC1CCN(S(=O)(=O)c2cn(CC(=O)Nc3cccc(C#N)c3)cn2)CC1	i	i	39	i	i	i	80	65
CC1CC(C)CN(S(=O)(=O)c2ccc3c(c2)CC(C)N3C(=O)C2CC2)C1 (stereo not given)	i	i	i	i	i	i	nt	nt
CCOC(=O)NN1C(=O)c2ccccc2NC1c1ccccc1 (stereo not given)	i	i	39	i	i	i	+	+
O=C(CNC1CCCCC1)Nc1cc(S(=O)(=O)N2CCOCC2)ccc1Cl	i	i	106	i	i	i	+	+
O=C(Oc1ccc2ccc(=O)oc2c1)C1CCCCC1	i	i	108	i	i	i	+	+
O=C(NN1C(=O)NC2(CCCCC2)C1=O)c1cc2cc(Cl)ccc2o1	nt	i	i	i	i	i	nt	nt
O=C(COc1ccc(F)cc1)N1CCCc2ccccc21	i	i	i	i	i	i	nt	nt
CCOC(=O)c1[nH]c2ccc(OC)cc2c1N=CN(C)C	i	i	39	i	i	i	+	175
Cc1ccc(-c2cc(C(=O)O)c3cc(Br)ccc3n2)s1	i	i	32	41!	nt	i	197!	194!
CCOC(=O)[C@H]1[C@H]2COc3ccc(C)cc3[C@@H]2N2C(=O)c3cc(Cl)ccc3NC(=O)[C@@]12C	nt	i	i	i	i	i	nt	nt
CC1(C)CC(=O)C=C(c2ccccc2-c2ccc(S(C)(=O)=O)cc2)C1=O	nt	nt	i	i	nt	nt	nt	nt
Cc1cc2[nH]c(=O)c3ccccc3n2n1	i	i	i	i	i	i	nt	nt
COCCN(C(=O)COC(=O)c1ccccc1NCc1ccco1)c1c(N)n(Cc2ccccc2)c(=O)[nH]c1=O	i	i	81	i	i	i	151	118
CCCn1c(=O)[nH]c(=O)c2c1nc(-c1cccs1)n2CCOC	i	i	90	i	i	i	+	167
C[C@H](CO)N1C[C@H](C)[C@@H](CN(C)S(C)(=O)=O)Oc2ccc(NC(=O)Nc3ccc4c(c3)OCO4)cc2C1=O	nt	i	i	i	i	i	nt	nt
COc1ccc(/C=C/C=C2\NC(=S)NC2=O)cc1	i	i	i	i	i	i	nt	nt
COc1cc2cc(C(=O)O)n(C)c2c(OC)c1OC	i	i	59	i	i	i	68	61
CC(C)CCOCC(=O)Oc1ccccc1C(=O)O	i	i	33.5	i	i	i	i	i
CN1C(=O)c2ccccc2N(C)C1c1ccccc1Cl (stereo not given)	i	i	64	i	i	i	57	38
COc1cccc2c(=O)cn[nH]c12	i	i	76	i	i	11	i	i

Assay outcomes (PubChem)
